Screening data from PubChem BioAssay.
HSF1 inh = HSF1 inhibition; NIH3T3-HGL HSE-luciferase, MG132-induced, luminescence 8 h; hits give low values; activity change, negative = inhibition, % at 7.5 µM (by protocol); hit rate 0.77% among 300,000; AID 2098;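 active = more than half of replicate wells show activity change below -50%, luminescence cut by over half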;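 also: luciferase reports HSF-1 transcriptional activity via heat shock element; 0% = median of DMSO wells and -100% = zero luminescence signal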
HSP90 refold inh = blocks HSP90-mediated luciferase refolding in reticulocyte lysate. Rabbit reticulocyte lysate, luciferase refolding luminescence, 3 h. inhibition, % at 5.6 µM. hit rate 0.91% among 290,000;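 active = inhibition above the screen-wide mean plus 3 SD, computed separately per campaign, cut at about 16% in these data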;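 also: 0% = DMSO wells and 100% = 60 µM geldanamycin wells; inhibitors lower the luminescence because luciferase stays unfolded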
FXN GAA850 act = increases GAA850 frataxin promoter reporter activity; HEK293 lucGAA850 FXN promoter luciferase reporter, 24 h; percent of 10 µM SAHA response; activation, % at 6 µM; hit rate 0.56% among 360,000;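 active = activation above the average of all compounds screened plus 3 SD, cutoff fixed separately per campaign, cut at about 7.5% in these data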;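 also: 0% = DMSO wells and 100% = 10 µM SAHA wells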
AI-2 QS modul = modulators of Vibrio harveyi AI-2 quorum sensing system; Vibrio harveyi JMH597 AI-2 luminescence/OD600 ratio, 9 h; hits give low values; strain lacks LuxN and CqsS sensors; 0 = neutral-control median; activity change, % at 7.5 µM; hit rate 0.4% among 300,000; in the data active = activity change below about -75%, passing the limit was not always enough;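 also: luminescence divided by OD600 gain over 9 h not by final OD600 alone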
SMARCA2 activ = activators of SMARCA2 function; MG213 cells, MMTV-luciferase reporter, dexamethasone, overnight; activation, % at 9.1 µM; AID 652017; hit rate 1% among 370,000; in the data active = activation above about 7.8%;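 also: 0% = vehicle wells and 100% = reference activator wells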
PG9 binder = PG9 antibody binding by small molecule; TR-FRET gp120-PG9 antibody binding; inhibition, % at 6.7 µM; hit rate 0.43% among 360,000; AID 624416; in the data active = inhibition above about 8.5%
The depositor's hits bear a star; . = not tested or not shown. An excerpt weighted towards active compounds, which were near 3.4% of everything screened.

SMILES	HSF1 inh	HSP90 refold inh	FXN GAA850 act	AI-2 QS modul	SMARCA2 activ	PG9 binder
COc1ccccc1CCC[C@@H](CCS(=O)(=O)C(C)C)CC1CCCCC1	.	.	.	.	-4	.
S=c1[nH]nc(C2CCCCC2)n1/N=C/C=C/c1ccccc1	-4	0	0	-92*	-5	-3
COC(=O)c1ccc2nc(-c3ccc(S(C)(=O)=O)cc3)cn2c1	7	1	5	18	-3	1
Cc1nc(Nc2ccccc2)sc1C	-52*	-4	3	9	1	-1
CCOC(=O)c1ccc(-c2ccc3c(c2)CCC3)nc1C	11	1	4	27	7.9*	1
C(=C\c1ccco1)/c1nc2ccccc2[nH]1	6	2	4	8	1	-2
O=C(CSc1nnc(-c2ccccn2)n1-c1ccccc1)Nc1cccc2ccccc12	.	.	.	.	-4	.
O=C(O)CSC(=S)N1CCCC1	-2	1	1	-13	-3	0
COc1cccc(CNC(=O)[C@H]2CCCN2C(=O)[C@H]2CCCN2C(=O)c2ccccc2)c1	.	.	.	.	0	0
COCC(=O)Nc1ccc(S(=O)(=O)NCC2CCCO2)cc1 (stereo unspecified)	11	-3	0	3	-1	0
Cc1ccccc1C(=O)N[C@H](C(=O)N1CCC[C@H]1C(=O)NCc1ccccc1)c1ccccc1	.	.	.	.	2	0
COc1cccc(C(=O)Nc2nnc(-c3ccc(F)cc3)o2)c1	-4	.	2	-88*	0	0
CCc1cc(C(=O)NCC(C)(C)N2CCOCC2)sc1C	-68*	.	2	9	-2	-2
Cc1cc(NS(=O)(=O)c2ccc(NC(=O)CSc3nnc(-c4ccco4)n3-c3ccc(Cl)cc3)cc2)nc(C)n1	.	.	.	.	-8	.
CC(C)(C)c1ccc(S(=O)(=O)N2CCCC(C(=O)N3CCN(Cc4ccccc4)CC3)C2)cc1 (stereo unspecified)	.	.	.	.	-4	.
O=C1[C@H]2[C@@H](c3ccc(F)cc3)N3C(=O)N(c4cccc(Br)c4)C(=O)[C@@]3(Cc3ccc(Cl)cc3)[C@H]2C(=O)N1C1CCCCC1	-7	-4	0	12	5	0
CC(C)(C)C(=O)OC12CCCN(C1)/C(=C/c1ccccc1)C2 (stereo unspecified)	.	.	.	.	-5	.
COc1cccc(/C=N/Nc2ncnc(Cl)c2N)c1O	-4	2	-2	-82*	-2	-8
CCN(CC)C(=O)[C@H]1C[C@@H]2[C@H](C[C@@H](c3ccccc3)[C@H]1C)N(c1ccc(F)cc1)C(=O)N2CCCOc1ccccc1	.	.	.	.	-6	-1
O=C1NC(NS(=O)(=O)c2ccccc2)(C(F)(F)F)C(=O)N1Cc1ccccc1 (stereo unspecified)	2	-1	0	-2	1	1
CCc1nn(CC(=O)N2CCC(C(N)=O)CC2)c(=O)c2cc3occc3n12	-67*	-1	3	-6	-2	-2
COc1cc(NC(=O)c2cc(C)nc3ccccc23)cc(OC)c1	-60*	-1	0	29	-2	1
COC(=O)C1=C(C)OC(N)=C(C#N)C1c1ccccc1 (stereo unspecified)	-6	3	2	11	1	1
COc1ccc(-c2ccc3c(c2)O[C@H](CN(C)C(=O)Nc2ccccc2F)[C@@H](C)CN([C@H](C)CO)S3(=O)=O)cc1	.	.	-5	.	-5	0
Nc1ccc2oc3ccccc3c2c1	-22	16*	3	18	2	-2
SMILES	HSF1 inh	HSP90 refold inh	FXN GAA850 act	AI-2 QS modul	SMARCA2 activ	PG9 binder
Cc1ccc(-c2cc(C(=O)NCCCN3CCOCC3)no2)cc1	-76*	6	-9	23	-11	0
CC1(C(=O)NCc2ccccc2)CN(S(C)(=O)=O)CC(=O)N1CCc1c[nH]c2ccccc12 (stereo unspecified)	.	.	.	.	-4	-1
O=C(CN1C(=O)c2cccnc2Oc2ccc(Cl)cc21)NCCCc1ccccc1	0	-2	-4	-10	-4	2
COc1ccc(CCNC(=O)CSc2nc3sc(C(=O)O)c(C)c3c(=O)[nH]2)cc1OC	-3	-2	1	16	-1	-3
COc1ccc(C(=O)Nc2nc3ccccc3s2)c(OC)c1	-93*	91*	-14	6	-9	-1
CCN(CC)S(=O)(=O)c1ccc(NC(=O)c2cccs2)cc1	7	-1	2	-3	2	-1
CC(=O)Nc1cc(OC(C)=O)c2nonc2c1OC(C)=O	.	85*	1	.	-10	-10
